Calls of active or inactive are those of the source. How the source made its calls: active means hit-call score of the fitted dose curve at least 0.9, where 1 is the maximum; inactive means score below 0.9.
Experiments:
[1] = ATG_CRE_CIS: Attagene CIS-FACTORIAL HepG2 Assay for human cAMP Responsive Element (CRE) binding protein 3 (AID 2282926); settings: HepG2 CRE cis-reporter, Attagene multiplexed mRNA; actives raise or lower the signal
Method in brief: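 Cells carrying cis-regulated reporter constructs respond through their own endogenous factors. After 24 h treatment, RNA is reverse-transcribed, amplified, labelled and sized by capillary electrophoresis; up- and down-regulation are both scored against vehicle.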

[2] = target: CCAAT/enhancer-binding protein beta (Homo sapiens) (UniProt P17676); test: ATG_C_EBP_CIS: Attagene CIS-FACTORIAL HepG2 Assay for human CCAAT/Enhancer Binding Protein (C/EBP) beta (AID 2282927); settings: HepG2 Attagene cis-factorial transcription factor reporter; actives raise or lower the signal
Method in brief: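 Changes in reporter mRNA, rather than exogenous chimeric receptor activity, reflect native C/EBP signalling in transfected HepG2 cells dosed for 24 h; transcripts are detected by RT-PCR and capillary electrophoresis.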

[3] = ATG_CMV_CIS: Attagene CIS-FACTORIAL HepG2 Assay for human CMV (Internal Marker) (AID 2282928); settings: HepG2 CMV promoter reporter, transcription factor profiling; actives raise or lower the signal;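 further: endpoint acts as a background internal control marker rather than a target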
Method in brief: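 Fluorescence intensity of RT-PCR-derived reporter fragments, resolved by capillary electrophoresis, gives the signal. HepG2 liver cells bearing transfected cis-element reporters were treated 24 h; activity in either direction was fit relative to DMSO-treated controls.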

[4] = ATG_DR4_LXR_CIS: Attagene CIS-FACTORIAL HepG2 Assay for human Liver X Receptor (LXR), DR4 submotif (AID 2282929); settings: HepG2 Attagene DR4 cis-reporter, mRNA transcription; actives raise or lower the signal
Method in brief: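 The endpoint is DR4-element-driven reporter transcripts after 24 h chemical exposure of transfected HepG2 cells. These were measured via RT-PCR and capillary electrophoresis, and gain or loss of signal was fitted relative to DMSO controls.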

[5] = target: Aryl hydrocarbon receptor (Homo sapiens) (UniProt P35869); test: ATG_Ahr_CIS: Attagene CIS-FACTORIAL HepG2 Assay for human Aryl Hydrocarbon Receptor (Ahr) (AID 2282930); settings: HepG2 AhR cis-factorial reporter transcription; actives raise or lower the signal
Method in brief: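 HepG2, transient MRTU (cis) transfection, 24 h exposure. RNA → cDNA → PCR → 6-FAM primer extension → HpaI 2 h 37 C → CE. Fit: bidirectional, DMSO baseline.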

Measured: AC50

CCAAT/enhancer-binding protein beta (Homo sapiens), sequence (P17676 whole entry, looked up): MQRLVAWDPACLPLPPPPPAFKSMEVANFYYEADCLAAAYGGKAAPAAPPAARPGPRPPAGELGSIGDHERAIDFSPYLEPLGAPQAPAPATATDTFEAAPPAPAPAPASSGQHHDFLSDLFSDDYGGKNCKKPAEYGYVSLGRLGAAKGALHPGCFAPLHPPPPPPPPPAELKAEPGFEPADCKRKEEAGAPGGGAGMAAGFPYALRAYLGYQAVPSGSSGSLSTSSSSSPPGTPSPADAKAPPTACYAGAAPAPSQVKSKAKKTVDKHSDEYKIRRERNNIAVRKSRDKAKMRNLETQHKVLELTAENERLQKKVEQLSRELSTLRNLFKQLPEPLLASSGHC
Aryl hydrocarbon receptor (Homo sapiens), sequence (P35869 whole entry, looked up): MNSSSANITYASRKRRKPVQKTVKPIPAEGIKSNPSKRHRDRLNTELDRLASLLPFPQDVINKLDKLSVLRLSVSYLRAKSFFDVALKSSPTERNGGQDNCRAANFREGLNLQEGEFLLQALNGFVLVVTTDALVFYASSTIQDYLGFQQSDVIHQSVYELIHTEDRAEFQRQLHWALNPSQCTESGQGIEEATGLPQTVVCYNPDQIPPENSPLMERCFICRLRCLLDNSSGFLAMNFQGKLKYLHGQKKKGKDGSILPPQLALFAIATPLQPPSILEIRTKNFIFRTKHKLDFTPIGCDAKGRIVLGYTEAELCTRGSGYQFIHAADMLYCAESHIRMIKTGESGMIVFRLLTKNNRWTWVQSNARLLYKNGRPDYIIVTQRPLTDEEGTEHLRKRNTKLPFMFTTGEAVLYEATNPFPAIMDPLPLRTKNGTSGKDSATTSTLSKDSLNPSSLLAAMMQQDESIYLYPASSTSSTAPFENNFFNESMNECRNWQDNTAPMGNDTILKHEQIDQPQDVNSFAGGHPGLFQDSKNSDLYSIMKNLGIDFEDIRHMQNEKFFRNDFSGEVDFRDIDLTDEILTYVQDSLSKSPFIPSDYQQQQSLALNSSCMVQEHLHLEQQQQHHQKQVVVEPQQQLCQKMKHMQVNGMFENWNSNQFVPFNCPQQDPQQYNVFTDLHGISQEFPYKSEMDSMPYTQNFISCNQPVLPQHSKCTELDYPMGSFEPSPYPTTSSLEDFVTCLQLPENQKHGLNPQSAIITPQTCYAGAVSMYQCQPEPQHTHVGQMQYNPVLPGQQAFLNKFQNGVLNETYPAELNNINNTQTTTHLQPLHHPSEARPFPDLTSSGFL

CCN(CC)C(=O)Cl
inactive: all assays above

CC(C)c1cccc(C(C)C)c1O
inactive: all assays above

C[C@@H](Oc1ccc(Cl)cc1Cl)C(=O)O
inactive: all assays above

CC(C)CCCCCCOC(=O)c1ccccc1C(=O)OCCCCCCC(C)C
inactive: all assays above

Cl/C=C\C[N+]12CN3CN(CN(C3)C1)C2
active: [3] 170 µM | [4] 41.7 µM
inactive: all other assays above

O=C(NCO)NCO
inactive: all assays above

CCOP(=S)(OCC)Oc1ccc(S(C)=O)cc1 (stereo not drawn)
active: [5] 32.5 µM
inactive: all other assays above

N#CN=C(N)N
inactive: all assays above

Nc1ncc([N+](=O)[O-])s1
active: [5] 62 µM
inactive: all other assays above

CCc1ccccc1N
active: [5] 67.2 µM
inactive: all other assays above

CC1CN1P(=O)(N1CC1C)N1CC1C (stereo not drawn)
inactive: all assays above

COP(=S)(OC)Oc1ccc(S(=O)(=O)N(C)C)cc1
inactive: all assays above

Clc1ccc(C2(Cn3cncn3)CC(Br)CO2)c(Cl)c1 (stereo not drawn)
active: [3] 99.5 µM | [4] 68.1 µM | [5] 27.6 µM
inactive: [1] | [2]

C(=NC1CCCCC1)=NC1CCCCC1
active: [4] 33.4 µM
inactive: all other assays above

CCOP(=O)(CN(CCO)CCO)OCC
inactive: all assays above

CC(=[OH+])/C=C(/C)[O-].CC(=[OH+])/C=C(/C)[O-].CC(=[OH+])/C=C(/C)[O-].[Fe]
inactive: all assays above

O=S(=O)(c1ccc(Cl)cc1)c1ccc(Cl)cc1
active: [3] 16.5 µM
inactive: all other assays above

OCc1ccco1
inactive: all assays above

c1ccc(N=NNc2ccccc2)cc1
active: [4] 115 µM | [5] 5.92 µM
inactive: all other assays above

Cc1ccc2ccccc2c1C
inactive: [2] | [3] | [4]

CCCCCCCCSC(=O)Oc1cc(Cl)nnc1-c1ccccc1
active: [3] 171 µM | [4] 159 µM
inactive: all other assays above

O=C(c1ccccc1)C(Cl)Cl
active: [3] 28.7 µM | [4] 8.03 µM
inactive: all other assays above

BrCCBr
inactive: all assays above

CC1(C)Cc2cccc(O)c2O1
inactive: all assays above

ClC1=C(Cl)[C@]2(Cl)[C@H]3[C@H]([C@H]4C=C[C@H]3C4)[C@@]1(Cl)C2(Cl)Cl
active: [4] 10.2 µM
inactive: all other assays above

O=C(O)Cc1ccccc1
inactive: all assays above

COc1cc2c(cc1OC)[C@@]13CCN4CC5=CCO[C@H]6CC(=O)N2[C@H]1[C@H]6[C@H]5C[C@H]43
inactive: all assays above

CCOC(=O)CP(=O)(OCC)OCC
inactive: all assays above

COc1cccc(C=O)c1
inactive: all assays above

CN(CCCC(=O)c1cccnc1)N=O
inactive: all assays above

CC(Br)C(=O)O (stereo not drawn)
inactive: all assays above

NNC(=S)NN
inactive: all assays above

CC(=O)c1cc(C(C)(C)C)cc2c1CCC2(C)C
inactive: [5]
active: [1] 100 µM | [2] 159 µM | [3] 62.5 µM | [4] 26.1 µM

C=CC#N
inactive: all assays above

C[C@]12CC[C@H](O)CC1=CC[C@@H]1[C@@H]2CC[C@]2(C)C(=O)CC[C@@H]12
active: [3] 27.7 µM
inactive: all other assays above

Reference: PubChem BioAssay (EPA / NIEHS)
